# Screening data (PubChem BioAssay)
# ALOX12 inh = Primary qHTS assay for inhibitors of human arachidonate 12S-lipoxygenase (ALOX12): Round 2; Polyunsaturated fatty acid lipoxygenase ALOX12 (Homo sapiens), P18054; purified 12hLO, xylenol orange hydroperoxide absorbance; Potency, µM (top dose mostly 108 µM), for the others: top-dose activity change, negative = inhibition, actives largely listed as inhibitors; 1.1% of 580,000 active; also: potency is read from the fitted curve at half-maximal effect
# Target sequence (P18054 whole entry, looked up): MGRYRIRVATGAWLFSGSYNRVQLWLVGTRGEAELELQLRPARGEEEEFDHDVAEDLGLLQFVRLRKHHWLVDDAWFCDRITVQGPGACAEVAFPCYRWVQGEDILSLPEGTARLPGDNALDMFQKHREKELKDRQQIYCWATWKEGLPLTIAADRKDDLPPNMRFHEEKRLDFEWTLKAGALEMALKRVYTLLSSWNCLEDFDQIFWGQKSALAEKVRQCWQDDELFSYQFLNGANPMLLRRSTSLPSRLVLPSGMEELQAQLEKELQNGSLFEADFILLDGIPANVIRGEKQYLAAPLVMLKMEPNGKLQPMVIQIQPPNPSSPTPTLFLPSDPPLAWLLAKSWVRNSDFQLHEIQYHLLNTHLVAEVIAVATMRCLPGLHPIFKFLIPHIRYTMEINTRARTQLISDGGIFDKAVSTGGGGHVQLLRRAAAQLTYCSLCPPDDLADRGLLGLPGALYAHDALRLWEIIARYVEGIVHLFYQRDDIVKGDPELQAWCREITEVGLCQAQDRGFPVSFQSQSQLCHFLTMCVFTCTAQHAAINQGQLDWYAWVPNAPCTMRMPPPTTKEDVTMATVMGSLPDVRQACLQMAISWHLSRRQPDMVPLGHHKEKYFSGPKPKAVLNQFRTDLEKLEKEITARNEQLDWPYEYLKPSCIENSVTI
#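 Purified human 12hLO at 150 nM in 25 mM Hepes, 0.01% Triton X-100, pH 7.0, preincubated 15 min at room temperature with compound. Reaction started with 40 uM arachidonic acid, 30 min at room temperature. Hydroperoxide measured by Fe-xylenol orange, 573/405 nm absorbance ratio.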
# TDP1 cell CPT = qHTS for Inhibitors of human tyrosyl-DNA phosphodiesterase 1 (TDP1): qHTS in cells in presence of CPT. 12% of 420,000 active. Potency, µM (series often up to 46.2 µM), without a hit: at the highest dose activity change, negative = growth inhibition, usual class: inhibitors. chicken DT40 Tdp1-/-;hTDP1 cells + 20 nM CPT, ATP luminescence, 48 h; also: potency is read from the fitted curve at half-maximal effect; nearly all actives have a fitted effect of over 55% in size
#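 Chicken DT40 Tdp1-/- cells complemented with human TDP1, 400 cells/well, exposed to compounds plus 20 nM camptothecin for at least 48 h at 37 C; viability read as ATP content by CellTiter-Glo luminescence.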
# IL-1B inflam inh = qHTS for Inhibitors of Inflammasome Signaling: IL-1-beta AlphaLISA Primary Screen | THP-1 LPS/ATP IL-1B secretion, AlphaLISA, 16 h; active compounds read low | activity change, % at 57.5 µM | 4.7% of 360,000 active | AID 743279, 2014; in the data active = activity change below about -50%; inconclusive = mostly about -30% to -49%
#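 Secreted IL-1B measured by AlphaLISA bead assay after 16 h compound exposure of THP-1 cells; compounds (final up to 57.5 uM) added 1 h before LPS (250 ng/mL) and ATP (1.25 mM) stimulation; lower signal means less secretion.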
# HT1080NT lethal = qHTS for induction of synthetic lethality in tumor cells producing 2HG: qHTS for the HT-1080-NT fibrosarcoma cell line; HT-1080-NT fibrosarcoma viability, CellTiter-Glo ATP luminescence, 48 h; Potency, µM (series often up to 46.1 µM), inactives show top-dose activity, negative = less viability, hits mostly cytotoxic; 1.6% of 360,000 active; AID 686970, 2013;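 also: NT is the 2HG producing partner of a matched IDH1 knockdown line; potency is read from the fitted curve at half-maximal effect; 0% = DMSO-treated cells and -100% = media-only wells without cells; nearly all actives have a fitted effect of over 55% in size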
#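 Toxicity toward the 2HG-producing NT line was scored as %Activity, normalised to DMSO and no-cell wells, from CellTiter-Glo luminescence after 48 hours' treatment.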
# TDP1 cell noCPT = qHTS for Inhibitors of human tyrosyl-DNA phosphodiesterase 1 (TDP1): qHTS in cells in absence of CPT; DT40 Tdp1-/- hTDP1 cells, no CPT, ATP luminescence, 48 h; Potency, µM (doses to about 46.2 µM), inactives show at the highest dose activity change, negative = growth inhibition, hits mostly inhibitors; 15% of 420,000 active; also: potency is read from the fitted curve at half-maximal effect; nearly all actives have a fitted effect of over 55% in size
#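 Readout: luminescence from CellTiter-Glo after 30 min in the dark at RT. Cells: DT40 Tdp1-/- with stable hTDP1, 400/well. Exposure: compounds alone, ≥48 hr, 37 °C.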
# HT1080 IDH1KD tx = qHTS for induction of synthetic lethality in tumor cells producing 2HG: qHTS for the HT-1080-IDH1KD cell line; HT-1080 IDH1 knockdown viability, ATP luminescence, 48 h; Potency, µM (highest dose often 46.1 µM), for inactives: at the highest dose activity, negative = toxicity, most hits filed as cytotoxic; 2% of 360,000 active; AID 686971, 2013;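 also: potency is read from the fitted curve at half-maximal effect; 0% = DMSO wells and -100% = cell-free medium wells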
#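 After a 2 h attachment period, IDH1KD HT-1080 cells took pin-transferred compound for 48 h at 37 °C; ATP-based luminescence after 10 min room-temperature reagent incubation reported viability.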
# Numbers without * were called inactive; ? = inconclusive; nt = no result shown; [ ] = dose if it differs, or a comment. Only a selection was taken, and hits are over-represented in it overall. Unless noted, calls follow the shape of the dose curve; as a rule, active = well fitted curve in the direction sought with a large enough effect; inconclusive = small, poorly fitted or top-dose-only effect, or another doubt; inactive = no such curve, though single readings can be large; an effect the other way counts as inactive or inconclusive. Unless noted, % is scaled to controls: 0 for no effect and ±100 for the full control effect.
SMILES,ALOX12 inh,TDP1 cell CPT,IL-1B inflam inh,HT1080NT lethal,TDP1 cell noCPT,HT1080 IDH1KD tx
COc1ccc(-c2oc(=O)c3cc(OC)c(OC)cc3c2C#CCCO)cc1,?,?,0.0,-1.2%,20.6µM*,-6.5%
CC(=O)OC1CC(O)C(C)(C)C2CC(OC(C)=O)[C@]3(C)C(CC[C@@]4(C)C(c5ccoc5)OC(=O)C5OC534)[C@]12C (stereo partly drawn),nt,4.6%,nt,nt,10.1%,nt
COCCN(Cc1nc2ccccc2c(=O)[nH]1)C(=O)COc1ccccc1-c1ccccc1,18.5%,?,-67.6*,-19.1%,23.1µM*,?
CCOC(=O)N1CCN(C(=O)c2ccc(Cn3c(=S)[nH]c4ccc(Br)cc4c3=O)cc2)CC1,2.3%,5.17µM*,-63.3*,-3.9%,1.03µM*,11.0%
O=C(Nc1ccc2oc(-c3cccnc3)nc2c1)c1ccc([N+](=O)[O-])o1,47.6%,6.51µM*,nt,?,8.2µM*,?
O=C(c1ccco1)N1CCC(Oc2ccccc2-c2nc(-c3ccccc3)no2)C1 (stereo not drawn),-2.6%,nt,nt,nt,nt,nt
COc1ccccc1CCC(=O)N1CCCN(c2cc(-c3ccc(Cl)cc3)[nH]n2)CC1,32.0%,nt,nt,nt,nt,nt
O=C(CSc1nc2ccc(NC(=O)c3ccc(F)cc3)cc2s1)NCc1ccccc1,53.6%,nt,nt,nt,nt,nt
CNc1ccc(Br)cc(C(=O)/C=C/c2ccc3c(c2)OCO3)c1=O,?,18.4µM*,-100.3*,?,18.4µM*,?
COc1cccc(C2=C(C(C)=O)Sc3nnc(-c4ccc(Cl)cc4)n3N2C(C)=O)c1,29.6%,nt,nt,nt,nt,nt
Cc1ccc(NC(=O)c2ccc3c(c2)OCCO3)cc1S(=O)(=O)Nc1cccc(Cl)c1,-14.0%,16.4µM*,-56.7*,-6.1%,20.6µM*,-11.5%
O=C(Nc1ccc(Cl)cc1)N1CCN(Cc2ccc3c(c2)OCO3)CC1,-25.8%,-12.7%,0.0,-5.4%,-22.0%,-21.9%
COc1cccc(C(=O)N2CCC(C(=O)Nc3cccc(Cl)c3)CC2)c1,7.2%,10.3µM*,nt,nt,23.1µM*,nt
O=C(COC(=O)c1c(F)cccc1F)NC(=O)NCc1ccccc1,-0.2%,-5.3%,0.0,-0.2%,-7.8%,-6.4%
CC(C)CN1CCCC2(CCN(S(=O)(=O)c3ccccc3)CC2)C1,-5.2%[57.4 µM],6.5%,nt,nt,-17.9%,nt
CCCc1c(-c2ccc(Cl)cc2)ncn1Cc1cccc(-c2ccccc2)c1,5.01µM*,5.17µM*,2.7,?,3.26µM*,?
CCOC(=O)c1ccc(/C=C2\c3ccccc3C(=O)N2c2ccccc2)cc1F,0.3%,18.4µM*,72.9,-6.9%,?,-0.5%
CC(=O)N[C@H]1[C@H](O)[C@H](O)C[C@@H]1c1ccc(C(F)(F)F)nc1,2.9%[176 µM],nt,nt,nt,nt,nt
O=C(CSc1cccc[n+]1[O-])Nc1cc(S(=O)(=O)N2CCOCC2)ccc1N1CCOCC1,-12.8%,-1.0%,6.1,21.4%,-12.2%,23.6%
Cc1oc(-c2ccccc2)nc1CC(=O)Nc1cccc(C(=O)NC2CC2)c1,-2.9%,nt,nt,nt,nt,nt
Cc1nc(N2CCN(c3ccccn3)CC2)c2c(C)c(C(=O)N3CCN(c4ccc(F)cc4)CC3)sc2n1,-19.5%,?,-61.6*,-18.8%,?,-28.8%
CC(=O)c1c(CSc2ccccc2)oc2ccc(O)c(CN(C)C)c12,?,23.1µM*,-85.1*,?,?,?
COCC(=O)N(Cc1ccc(OC)cc1)Cc1nc2ccccc2c(=O)[nH]1,-1.2%,-1.5%,5.8,1.3%,-2.6%,10.8%
Cc1ccc([N+](=O)[O-])cc1S(=O)(=O)Nc1ccc(C(=O)N2CCN(C(=O)c3ccco3)CC2)cc1,-10.9%,-15.8%,27.9,-4.2%,-1.4%,-1.9%
Cc1[nH]c2ccccc2c1C(c1ccncc1)N1CCC(C)CC1 (stereo not drawn),-26.8%,?,-0.5,-18.8%,18.4µM*,-13.6%
SMILES,ALOX12 inh,TDP1 cell CPT,IL-1B inflam inh,HT1080NT lethal,TDP1 cell noCPT,HT1080 IDH1KD tx
O=C(COc1c(CO)cc(F)cc1CO)Nc1ccc(F)c(Cl)c1,11.8%,nt,nt,nt,nt,nt
COc1ccc(-c2noc(N3CCC(C(=O)Nc4ccccc4F)CC3)n2)cc1,3.9%,-16.3%,20.8,2.5%,-3.9%,13.9%
O=C(N/N=C/c1ccc(Br)s1)c1cccs1,191.1%,16.4µM*,10.2,-14.8%,20.6µM*,-5.2%
CN(Cc1ccc(Cl)c(Cl)c1)C(C(=O)NCc1ccccc1)c1ccc(C(F)(F)F)cc1 (stereo not drawn),2.4%,?,-13.4,?,?,?
CN(C(=O)CSc1nc2ccc(NC(=O)c3ccccc3F)cc2s1)c1ccccc1,0.0%,14.6µM*,nt,nt,9.2µM*,nt
Cc1ccc(C(=O)Nc2ccc3oc(-c4cccnc4)nc3c2)cc1[N+](=O)[O-],-10.9%,nt,nt,nt,nt,nt
O=C(Nc1ccc(NC(=O)C2CCCCC2)nc1)c1cccs1,-7.4%,?,-22.5,-5.7%,11.6µM*,-2.4%
O=C(NCC1Cn2cccc2C(=O)N1Cc1ccccc1)c1cc(F)ccc1F (stereo not drawn),29.7%,nt,nt,nt,nt,nt
Cc1cc2nc(C)n(CCCNC(=O)Nc3ccc(F)cc3)c2cc1C,2.8%,?,?,-6.6%,23.1µM*,-15.6%
NC(N)=NCC(O)CN(c1ccccc1)c1ccccc1 (stereo not drawn),?,?,-82.0*,-17.6%,14.6µM*,-11.5%
COCCn1c(C)cc(C2=NNC(=Nc3ccccc3F)SC2)c1C,?,?,-15.8,-0.7%,?,-10.1%
Cc1ccc(C(C(=O)NC2CCCCC2)N(Cc2ccco2)C(=O)Cn2cnc3ccccc32)cc1 (stereo not drawn),39.9%,18.4µM*,-2.1,-21.5%,?,?
Cn1cccc1C1C(C#N)=C(N)OC2=C1C(=O)CC(C)(C)C2 (stereo not drawn),-0.2%,-3.4%,9.5,7.8%,1.1%,2.2%
N#C/C(=C\c1ccco1)C(=O)NC1CCCC1,39.8µM*,nt,nt,nt,nt,nt
Cc1ccc(NS(=O)(=O)c2ccc(OCC(=O)NCc3ccco3)cc2)cc1,?,18.4µM*,-19.6,-6.8%,?,-2.9%[9.24 µM]
N#Cc1ccc(CN2CCC3(CC2)CCN(C(=O)c2cc(C(F)(F)F)cc(C(F)(F)F)c2)CC3)cc1,-2.4%[57.4 µM],23.1µM*,nt,nt,13µM*,nt
